Hits are enriched below; roughly 3.8% of the tested compounds scored in any of these assays.
Nrf2 block = Nrf2 qHTS screen for inhibitors; A549 ARE-Fluc reporter, luciferase luminescence, 18-24 h; Potency, µM (titrated, usually from 46 µM), for the others: top-dose activity change, negative = inhibition, actives largely listed as inhibitors; 2.1% of 360,000 active; AID 504444, 2011; further: on the % scale 0 is the no-effect control and ±100 the full control effect; nearly all actives have a fitted effect of over 60% in size
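Nrf2 function is reported as luminescence of an ARE-controlled luciferase in A549 cells. Compounds were tested at several concentrations, and a CellTiter-Fluor read on the same wells flagged cytotoxicity.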
ATXN2 expr inh = Primary qHTS for Inhibitors of ATXN expression; Potency, µM (top dose mostly 57 µM), for the others: at the top dose activity change, negative = inhibition, actives largely listed as inhibitors; HEK-293 ATXN2-luciferase reporter, luminescence, 24 h; 0.72% of 360,000 active; further: on the % scale 0 is the no-effect control and ±100 the full control effect; nearly all actives have a fitted effect of over 55% in size
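qHTS (up to 57 uM final) was run with 24 h compound exposure of reporter cells at 37 °C. Each well was multiplexed: SteadyGlo luminescence measured ATXN2-luciferase expression after a fluorogenic Gly-Phe-AFC viability readout (25 uM final).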
TGFb SMAD3 inh = qHTS for Inhibitors of TGF-b. HepG2 CAGA-GFP TGF-b/SMAD3 reporter, GFP fluorescence, 18 h; TGF-beta stimulated, 500 pg/mL final. Potency, µM (titrated, usually from 46.1 µM), for inactives: at the top dose activity, negative = inhibition, usual class: inhibitors. 1.2% of 410,000 active. AID 588855, 2011; further: on the % scale 0 is the no-effect control and ±100 the full control effect; nearly all actives have a fitted effect of over 65% in size
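Per well, imaged GFP fluorescence of HEPG2 CAGA-GFP cells gives the signal; cells get compound, then TGF-beta (500 pg/mL final), 18 h at 37 degrees C; %Activity versus -TGF-beta and +DMSO controls.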
A549 tox-1 = Nrf2 qHTS screen for inhibitors: counterscreen for cytotoxicity. A549 ARE-Fluc cells, CellTiter-Fluor viability, 18-24 h. Potency, µM (doses to about 46 µM), for the others: at the highest dose activity change, negative = cytotoxicity, usual class: inhibitors. 0.16% of 390,000 active; further: on the % scale 0 is the no-effect control and ±100 the full control effect
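Cytotoxicity counterscreen: CellTiter-Fluor fluorescence was measured in A549 ARE_Fluc cells after 18-24 h of compound exposure in a concentration series. The subsequent BugLite luminescent read reports ARE-luciferase activity.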
HepG2 viability = qHTS for Inhibitors of TGF-b: Cytotox Counterscreen. HepG2 CAGA-GFP viability, ATP luminescence, 18 h. AID 588856, 2011. 0.76% of 410,000 active. Potency, µM (titrated, usually from 46.1 µM), for inactives: top-dose activity change, negative = cytotoxicity, usual class: cytotoxic
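HepG2 CAGA-GFP cells (1000/well, DMEM with 1% FBS) received compound, then TGF-beta at 500 pg/mL final, and were incubated 18 hours at 37 degrees C. Viability was read by CellTiter-Glo luminescence. Media-only wells were set as complete cell-killing and DMSO as no toxicity.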
ATXN viability = Viability Counterscreen for Primary qHTS for Inhibitors of ATXN expression; S2 cells (HEK-293 line with an ATXN2-luciferase reporter) viability, CellTiter-Fluor protease fluorescence, 24 h; Potency, µM (highest dose often 56.7 µM), hits mostly cytotoxic; 0.49% of 400,000 active; further: nearly all actives have a fitted effect of over 40% in size
FLuc enzyme inh = Nrf2 qHTS screen for inhibitors: Purified Fluc Biochemical Counterscreen for Hit Validation; shares compounds with Nrf2 block; purified firefly luciferase, luminescence inhibition; Potency, µM (doses to about 57.5 µM), without a hit: top-dose activity change, negative = inhibition, usual class: inhibitors; 4% of 1,400 active; AID 720522, 2013; further: on the % scale 0 is the no-effect control and ±100 the full control effect; nearly all actives have a fitted effect of over 65% in size
Target sequence (P08659 whole entry, looked up): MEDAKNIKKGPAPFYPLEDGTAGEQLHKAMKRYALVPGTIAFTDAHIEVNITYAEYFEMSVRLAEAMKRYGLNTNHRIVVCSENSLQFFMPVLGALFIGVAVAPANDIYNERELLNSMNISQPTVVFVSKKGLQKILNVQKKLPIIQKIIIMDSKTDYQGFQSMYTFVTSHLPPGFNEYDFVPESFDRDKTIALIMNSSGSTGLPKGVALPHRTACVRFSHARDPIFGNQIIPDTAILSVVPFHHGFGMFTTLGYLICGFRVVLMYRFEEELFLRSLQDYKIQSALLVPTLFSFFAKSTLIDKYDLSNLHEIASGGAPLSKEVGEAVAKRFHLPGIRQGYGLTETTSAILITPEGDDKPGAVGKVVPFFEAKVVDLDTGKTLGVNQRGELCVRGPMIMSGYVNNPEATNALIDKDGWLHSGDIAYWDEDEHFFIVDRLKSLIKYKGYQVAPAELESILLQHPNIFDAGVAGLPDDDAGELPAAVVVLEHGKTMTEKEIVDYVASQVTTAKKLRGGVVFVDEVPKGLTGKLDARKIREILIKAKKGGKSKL
A549 tox-2 = Nrf2 qHTS screen for inhibitors: A549 ARE-Fluc Cytotoxicity Counterscreen for Hit Validation; 2% of 1,400 active; AID 720523, 2013; A549 ARE-Fluc cells, cytotoxicity counterscreen; Potency, µM (doses to about 46.1 µM), without a hit: top-dose activity change, negative = cytotoxicity, most hits filed as inhibitors; shares compounds with Nrf2 block;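 further: cells exposed to compounds for 18 to 24 hours; on the % scale 0 is the no-effect control and ±100 the full control effect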
ARE-Fluc inh = Nrf2 qHTS screen for inhibitors: Nrf2 A549 ARE-Fluc Confirmation Assay for Hit Validation. Potency, µM (top dose mostly 46.1 µM), for inactives: top-dose activity change, negative = inhibition, hits mostly inhibitors. shares compounds with Nrf2 block. A549 ARE-firefly luciferase reporter, luminescence. 74% of 1,400 active; further: on the % scale 0 is the no-effect control and ±100 the full control effect; nearly all actives have a fitted effect of over 65% in size
Starred values were filed as active, the others as inactive; i = inactive; ? = inconclusive; nt = not tested or not shown; [ ] = remark or other dose. The call rests on the fitted dose curve; in most records, active means well fitted curve in the direction sought with a large enough effect; inconclusive means small, poorly fitted or top-dose-only effect, or another doubt; inactive means no such curve, though single readings can be large; an effect the other way counts as inactive or inconclusive. Potency means the concentration at half of the fitted maximal effect.

SMILES | Nrf2 block | ATXN2 expr inh | TGFb SMAD3 inh | A549 tox-1 | HepG2 viability | ATXN viability | FLuc enzyme inh | A549 tox-2 | ARE-Fluc inh
c1ccc(CNc2ncnc3ccccc23)cc1 | 4.61µM* | -25.8% | -3.2% | -3.1% | -3.8% | i | 0.4% | -11.9% | 6.51µM*
O=C(CC1CC2CCC1C2)NC1CCCCCCC1 (stereo unspecified) | ? | 77.4% | 6.6% | -9.3% | 15.2% | i | nt | nt | nt
CC(=O)Nc1c(O)cc(Br)c2nonc12 | 6.4% | nt | 16.8% | 0.2% | 1.7% | nt | nt | nt | nt
CCc1ccccc1S(=O)(=O)Cc1ccc(C(=O)NCCc2ccc(C)cc2)o1 | -22.2% | ? | -14.2% | 1.7% | -21.0% | ? | nt | nt | nt
ClCC1NCC(c2ccccc2Cl)c2c1[nH]c1ccccc21 (stereo unspecified) | 16.5% | 15.2% | -20.0% | -0.6% | 0.8% | i | nt | nt | nt
CCOc1ccc(CCNc2ncnc3onc(C)c23)cc1OCC | 7.31µM* | -21.7% | -22.7% | 0.6% | -21.4% | i | 3.0% | -3.1% | ?
O=S(=O)(c1ccc2ccccc2c1)N1CCC(c2nc(-c3ccncc3)no2)CC1 | 4.11µM* | ? | ? | -26.4% | -34.5% | i | 2.8% | -5.8% | ?
CCCn1c(=N)n(CC(O)COc2cccc(C)c2)c2ccccc21 (stereo unspecified) | 1.3% | ? | -0.7% | 17.7% | -55.4% | ? | nt | nt | nt
Cn1nnnc1Sc1ncnc2scc(-c3ccc(S(C)(=O)=O)cc3)c12 | ? | nt | nt | 1.5% | nt | nt | nt | nt | nt
Cc1cccc(-n2ncc3c2CCCC3NC(=O)C2(C(N)=O)CC2)c1C (stereo unspecified) | 2.31µM* | -22.6% | 0.0% | -8.2% | -16.3% | i | -1.9% | -4.9% | 3.66µM*
COc1ccc(-c2cc(C(=O)Oc3ccc(Br)cc3)c3ccccc3n2)cc1 | -0.9% | 2.4% | 85.3% | -7.6% | 67.8% | i | nt | nt | nt
CCOc1ccc(/C=C/c2ccnc3ccccc23)cc1OCC | nt | nt | ? | nt | -61.7% | nt | nt | nt | nt
CN(CCO)c1nc(-c2cccs2)nc2ccccc12 | -29.3% | nt | nt | -3.2% | nt | nt | nt | nt | nt
Cc1ccc(C(=O)/C=C/c2ccc(Br)cc2)o1 | ? | -20.8% | 0.0% | ? | -27.0% | i | nt | nt | nt
CC(CC(=O)Nc1ccc(Cl)c(S(=O)(=O)N2CCOCC2)c1)c1ccccc1 (stereo unspecified) | 7.31µM* | -29.0% | ? | -18.7% | 0.0% | ? | -0.7% | -4.3% | 3.26µM*
COc1ccc(NC(=O)CN(C)C(=O)c2cccc(S(=O)(=O)N3CCN(c4ccc(F)cc4)CC3)c2)cc1 | 5.8µM* | -36.9% | -5.6% | ? | -13.8% | i | 3.4% | -9.7% | 18.4µM*
CC(=NNC(=O)c1ccncc1)c1ccc2ccccc2c1O | 2.59µM* | ? | 116.0% | ? | -31.5% | i | -17.3% | -16.8% | 4.11µM*
O=C(Nc1ccc(Oc2cccnc2)nc1)c1ccc(C(F)(F)F)cc1 | 5.8µM* | -39.0% | 0.2% | 0.1% | -42.0% | i | ? | -5.0% | 4.61µM*

Source: PubChem
